Assay results reported in publication PMC7862700, “An all-to-all approach to the identification of sequence-specific readers for epigenetic DNA modifications on cytosine”.

What was measured:
Assay in all cases: DAPPL (digital affinity profiling via proximity ligation, sequencing); 10 mM Tris-HCl pH 7.5, 50 mM NaCl, 1 mM DTT, 4% glycerol, room temperature, 30 min; GST-TFs on glutathione beads, 16-mer random dsDNA library, 0.1% formaldehyde crosslink after washing; high values mean tight binding
FEV = molecular target: T1, FEV (Homo sapiens, UniProt Q99581 1-238); details: protein: recombinant; tags: N-terminal GST; dsDNA, one strand shown
T1 sequence: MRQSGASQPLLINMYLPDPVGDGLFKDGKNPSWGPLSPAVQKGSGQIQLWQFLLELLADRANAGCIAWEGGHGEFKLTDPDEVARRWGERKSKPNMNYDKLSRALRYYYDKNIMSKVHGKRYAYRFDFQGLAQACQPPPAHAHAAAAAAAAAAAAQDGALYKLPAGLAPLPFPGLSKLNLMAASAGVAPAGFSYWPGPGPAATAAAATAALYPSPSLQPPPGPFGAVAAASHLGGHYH
How it was run: (§1)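 Human transcription factors fused to GST were expressed in yeast, captured on glutathione beads, given DNA barcodes and pooled with a GST-only negative control. Pools were incubated with 200 nmole of a 16-mer random double-stranded DNA library in Tris/NaCl/DTT/glycerol buffer at room temperature for 30 min. They were then washed, crosslinked with 0.1% formaldehyde, proximity-ligated (BsaI/T4 ligase, 1 h, 37 °C), PCR-amplified and sequenced on an Illumina NextSeq500. Binding signal is each 6-mer's read frequency for a factor divided by its frequency for the GST control.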

ETV5 = ETV5 (Homo sapiens, UniProt P41161 1-510); details: protein: recombinant; tags: N-terminal GST; dsDNA, one strand shown
Chain of ETV5 (P41161 whole entry): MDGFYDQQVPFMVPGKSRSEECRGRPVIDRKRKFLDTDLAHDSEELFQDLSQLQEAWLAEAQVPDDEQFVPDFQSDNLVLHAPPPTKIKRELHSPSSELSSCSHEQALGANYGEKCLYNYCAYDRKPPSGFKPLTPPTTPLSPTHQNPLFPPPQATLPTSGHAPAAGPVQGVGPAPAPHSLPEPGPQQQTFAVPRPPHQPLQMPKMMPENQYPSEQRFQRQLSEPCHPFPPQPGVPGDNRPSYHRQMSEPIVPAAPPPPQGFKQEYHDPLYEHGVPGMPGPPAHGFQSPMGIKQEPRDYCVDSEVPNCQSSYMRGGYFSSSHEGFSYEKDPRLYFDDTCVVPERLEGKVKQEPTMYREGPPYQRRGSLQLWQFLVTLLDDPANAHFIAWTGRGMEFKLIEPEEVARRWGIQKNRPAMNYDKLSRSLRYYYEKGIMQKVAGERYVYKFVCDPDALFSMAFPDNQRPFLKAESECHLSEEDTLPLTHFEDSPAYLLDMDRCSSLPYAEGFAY
How it was run: as §1

HSF1 = HSF1 (Homo sapiens, UniProt Q00613 1-529); details: protein: recombinant; tags: N-terminal GST; chain copies: 3; dsDNA, one strand shown
Chain of HSF1 (Q00613 whole entry): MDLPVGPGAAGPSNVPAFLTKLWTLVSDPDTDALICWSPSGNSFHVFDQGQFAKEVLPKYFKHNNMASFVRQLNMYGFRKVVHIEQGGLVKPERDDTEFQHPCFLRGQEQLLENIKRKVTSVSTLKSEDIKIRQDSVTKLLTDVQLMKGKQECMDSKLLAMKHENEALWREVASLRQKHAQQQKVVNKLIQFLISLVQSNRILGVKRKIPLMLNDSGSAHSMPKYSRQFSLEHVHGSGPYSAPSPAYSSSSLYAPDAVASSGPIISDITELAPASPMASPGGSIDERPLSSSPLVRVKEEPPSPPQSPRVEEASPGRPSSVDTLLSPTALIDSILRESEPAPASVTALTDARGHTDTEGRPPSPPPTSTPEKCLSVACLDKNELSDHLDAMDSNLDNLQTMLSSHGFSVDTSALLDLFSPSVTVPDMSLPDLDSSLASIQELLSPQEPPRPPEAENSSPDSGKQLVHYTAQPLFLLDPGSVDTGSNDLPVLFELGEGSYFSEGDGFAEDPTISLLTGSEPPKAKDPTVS
How it was run: as §1

SPIC = molecular target: T2, SPIC (Homo sapiens, UniProt Q8N5J4 1-248); details: protein: recombinant; tags: N-terminal GST; dsDNA, one strand shown
T2 sequence: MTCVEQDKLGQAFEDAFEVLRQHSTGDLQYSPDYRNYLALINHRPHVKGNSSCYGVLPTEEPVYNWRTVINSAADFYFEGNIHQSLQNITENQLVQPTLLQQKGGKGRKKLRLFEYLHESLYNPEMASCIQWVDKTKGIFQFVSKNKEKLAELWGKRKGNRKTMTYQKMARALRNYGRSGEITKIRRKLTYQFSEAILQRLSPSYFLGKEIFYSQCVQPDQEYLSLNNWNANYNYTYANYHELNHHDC
How it was run: as §1

ELF4 = ELF4 (Homo sapiens, UniProt Q99607 1-663); details: protein: recombinant; tags: N-terminal GST; dsDNA, one strand shown
Chain of ELF4 (Q99607 whole entry): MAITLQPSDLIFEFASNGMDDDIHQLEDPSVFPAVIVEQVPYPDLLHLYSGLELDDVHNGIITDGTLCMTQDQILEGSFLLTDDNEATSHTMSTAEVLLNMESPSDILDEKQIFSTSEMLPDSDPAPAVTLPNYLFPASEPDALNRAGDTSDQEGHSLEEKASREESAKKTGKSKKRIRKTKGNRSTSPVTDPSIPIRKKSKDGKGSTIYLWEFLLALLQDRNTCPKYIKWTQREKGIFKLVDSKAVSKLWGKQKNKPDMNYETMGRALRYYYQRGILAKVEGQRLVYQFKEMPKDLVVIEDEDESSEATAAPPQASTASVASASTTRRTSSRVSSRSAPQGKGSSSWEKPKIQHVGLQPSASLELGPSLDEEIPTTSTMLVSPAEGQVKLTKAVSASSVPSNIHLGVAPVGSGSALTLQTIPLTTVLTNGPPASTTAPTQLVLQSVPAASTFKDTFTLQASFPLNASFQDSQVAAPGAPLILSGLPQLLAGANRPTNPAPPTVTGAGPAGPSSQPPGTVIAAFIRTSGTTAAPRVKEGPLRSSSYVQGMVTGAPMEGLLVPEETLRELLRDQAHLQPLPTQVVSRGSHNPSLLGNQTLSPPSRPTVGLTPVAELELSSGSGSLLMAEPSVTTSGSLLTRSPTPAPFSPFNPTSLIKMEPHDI
How it was run: as §1

ELK4 = molecular target: T3, ELK4 (Homo sapiens, UniProt P28324-2 1-405); details: protein: recombinant; tags: N-terminal GST; dsDNA, one strand shown
T3 sequence: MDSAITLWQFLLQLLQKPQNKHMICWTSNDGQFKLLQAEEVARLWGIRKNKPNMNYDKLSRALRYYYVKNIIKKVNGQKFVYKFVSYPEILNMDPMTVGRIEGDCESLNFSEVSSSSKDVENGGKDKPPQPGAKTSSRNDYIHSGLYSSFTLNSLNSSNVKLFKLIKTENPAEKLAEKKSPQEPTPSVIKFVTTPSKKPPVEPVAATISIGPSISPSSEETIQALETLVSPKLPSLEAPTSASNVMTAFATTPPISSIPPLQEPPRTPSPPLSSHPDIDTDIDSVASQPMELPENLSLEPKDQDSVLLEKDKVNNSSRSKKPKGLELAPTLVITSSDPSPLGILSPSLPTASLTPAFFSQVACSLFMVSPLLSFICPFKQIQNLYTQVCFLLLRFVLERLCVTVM
How it was run: as §1

ETV2 = molecular target: T4, ETV2 (Homo sapiens, UniProt O00321 1-342); details: protein: recombinant; tags: N-terminal GST; dsDNA, one strand shown
T4 sequence: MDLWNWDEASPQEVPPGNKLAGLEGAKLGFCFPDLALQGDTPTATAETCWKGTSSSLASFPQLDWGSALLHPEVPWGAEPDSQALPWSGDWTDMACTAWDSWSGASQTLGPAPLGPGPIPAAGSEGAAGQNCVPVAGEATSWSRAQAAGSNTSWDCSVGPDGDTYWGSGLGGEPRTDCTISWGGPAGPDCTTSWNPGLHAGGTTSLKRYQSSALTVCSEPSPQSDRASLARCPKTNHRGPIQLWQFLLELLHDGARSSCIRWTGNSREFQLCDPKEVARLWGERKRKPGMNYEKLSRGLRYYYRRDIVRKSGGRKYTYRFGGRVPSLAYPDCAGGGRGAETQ
How it was run: as §1

ELF3 = molecular target: T5, ELF3 (Homo sapiens, UniProt P78545 1-371); details: protein: recombinant; tags: N-terminal GST; dsDNA, one strand shown
T5 sequence: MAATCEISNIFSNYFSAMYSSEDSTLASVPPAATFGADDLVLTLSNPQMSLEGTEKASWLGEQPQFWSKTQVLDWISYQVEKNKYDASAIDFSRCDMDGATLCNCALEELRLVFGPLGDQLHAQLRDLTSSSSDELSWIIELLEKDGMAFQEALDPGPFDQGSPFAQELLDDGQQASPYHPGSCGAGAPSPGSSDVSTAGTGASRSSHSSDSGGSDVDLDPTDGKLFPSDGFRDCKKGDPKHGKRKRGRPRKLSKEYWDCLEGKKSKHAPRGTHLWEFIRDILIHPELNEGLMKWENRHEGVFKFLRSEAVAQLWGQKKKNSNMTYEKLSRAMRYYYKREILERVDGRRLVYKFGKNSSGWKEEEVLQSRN
How it was run: as §1

CRX = CRX (Homo sapiens, UniProt O43186 1-299); details: protein: recombinant; tags: N-terminal GST; dsDNA, one strand shown
Chain of CRX (O43186 whole entry): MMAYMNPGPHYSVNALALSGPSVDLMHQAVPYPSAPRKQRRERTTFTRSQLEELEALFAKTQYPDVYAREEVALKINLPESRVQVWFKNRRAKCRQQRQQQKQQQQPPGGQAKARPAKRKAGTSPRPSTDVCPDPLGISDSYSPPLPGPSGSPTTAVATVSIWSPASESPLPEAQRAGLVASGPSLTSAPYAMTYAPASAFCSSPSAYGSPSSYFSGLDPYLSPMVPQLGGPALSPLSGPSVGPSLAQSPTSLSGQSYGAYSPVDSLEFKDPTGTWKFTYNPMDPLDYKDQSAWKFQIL
How it was run: as §1

ETV1 = ETV1 (Homo sapiens, UniProt P50549 1-477); details: protein: recombinant; tags: N-terminal GST; dsDNA, one strand shown
Chain of ETV1 (P50549 whole entry): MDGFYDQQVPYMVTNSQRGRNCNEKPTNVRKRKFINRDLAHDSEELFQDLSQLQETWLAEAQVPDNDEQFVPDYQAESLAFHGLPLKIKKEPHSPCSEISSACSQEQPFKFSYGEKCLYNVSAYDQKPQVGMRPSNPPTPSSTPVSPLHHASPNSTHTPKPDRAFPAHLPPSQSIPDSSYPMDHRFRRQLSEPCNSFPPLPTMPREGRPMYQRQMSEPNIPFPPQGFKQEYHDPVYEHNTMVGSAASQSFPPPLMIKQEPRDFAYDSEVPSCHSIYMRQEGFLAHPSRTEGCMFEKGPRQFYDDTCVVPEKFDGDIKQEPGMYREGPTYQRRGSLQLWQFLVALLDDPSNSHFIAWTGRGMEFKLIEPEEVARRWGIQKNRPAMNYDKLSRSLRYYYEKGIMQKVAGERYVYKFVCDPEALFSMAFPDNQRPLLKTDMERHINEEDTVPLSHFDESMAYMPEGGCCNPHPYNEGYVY
How it was run: as §1

TCGATT
binding signal (FEV): 1.02 fold enrichment (6-mer frequency, TF over GST control) | binding signal (ETV5): 1.12 fold enrichment (6-mer frequency, TF over GST control) | binding signal (HSF1): 1.48 fold enrichment (6-mer frequency, TF over GST control) | binding signal (SPIC): 1.2 fold enrichment (6-mer frequency, TF over GST control) | binding signal (ELF4): 1.19 fold enrichment (6-mer frequency, TF over GST control) | binding signal (ELK4): 1.14 fold enrichment (6-mer frequency, TF over GST control) | binding signal (ETV2): 1.04 fold enrichment (6-mer frequency, TF over GST control) | binding signal (ELF3): 1.1 fold enrichment (6-mer frequency, TF over GST control) | binding signal (CRX): 1.37 fold enrichment (6-mer frequency, TF over GST control) | binding signal (ETV1): 1.14 fold enrichment (6-mer frequency, TF over GST control)
